Measurements reported in PubChem BioAssay AID624417 (National Center for Advancing Translational Sciences (NCATS), 2012).
Among all 410,000 compounds or so, about 6,400 (1.6%) were called active. About 20% were inconclusive and are not listed. The call rests on the fitted dose curve; in most records, active means well fitted inhibition curve with a large enough effect; inconclusive means small, poorly fitted or top-dose-only effect; inactive means no such curve, though single readings can be large or run the other way. The sample as a whole holds a higher share of actives than the screen did.

Each compound was assayed against Glucagon-like peptide 1 receptor (Homo sapiens) (UniProt P43220) (assay: qHTS of GLP-1 Receptor Inverse Agonists (Inhibition Mode)). Details: HEK293 GLP-1R CRE-luciferase, luminescence, 24 h, GLP-1R form is constitutively active; series mostly up to 38.3 µM; activity change, negative = inhibition: at the top concentration.
Glucagon-like peptide 1 receptor (Homo sapiens), sequence (P43220 whole entry, looked up): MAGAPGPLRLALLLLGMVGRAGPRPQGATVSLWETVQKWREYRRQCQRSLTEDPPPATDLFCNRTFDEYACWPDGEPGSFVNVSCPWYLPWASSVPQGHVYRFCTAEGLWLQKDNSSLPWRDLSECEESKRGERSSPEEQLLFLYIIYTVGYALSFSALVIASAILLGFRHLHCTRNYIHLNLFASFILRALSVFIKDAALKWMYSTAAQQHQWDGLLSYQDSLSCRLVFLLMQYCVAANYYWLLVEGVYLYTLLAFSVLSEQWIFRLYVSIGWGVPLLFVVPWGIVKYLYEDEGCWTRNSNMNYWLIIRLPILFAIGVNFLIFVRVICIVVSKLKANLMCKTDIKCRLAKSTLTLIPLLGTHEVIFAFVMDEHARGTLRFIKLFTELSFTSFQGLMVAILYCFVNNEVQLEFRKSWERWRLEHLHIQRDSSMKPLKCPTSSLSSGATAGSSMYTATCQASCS
Summary of the method: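 Constitutively active GLP-1R drives a cAMP-responsive luciferase in stably transfected HEK293 cells; test compounds are added after overnight (12 h) attachment and left 24 hr, and signal loss in luminescence marks inhibition.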
Further: nearly all actives have a fitted effect of over 55% in size.
On the % scale 0 is the no-effect control and ±100 the full control effect; potency means the concentration at half of the fitted maximal effect.

| SMILES | activity change, negative = inhibition | Potency |
| --- | --- | --- |
| O=C(CC[C@H]1O[C@@H](n2ccc(=O)[nH]c2=O)[C@H](O)[C@@H]1O)N[C@H](Cc1ccccc1)C(=O)NCCCN1CCCC1=O | 13.3% (inactive) |  |
| COc1ccccc1Nc1c2c(nc3ccc(NC(=O)/C=C/c4cc(OC)c(OC)c(OC)c4)cc13)CCCC2 |  | 3.55 µM (active) |
| Cc1ccc2nc(-c3ccccc3)c(CC3CCCCC3)n2c1 | -29.8% (inactive) |  |
| CNc1cc(-c2c(OC)cccc2OC)ncn1 | 12.1% (inactive) |  |
| CC(C)(C)C(=O)c1c(N)[nH]c(C(=O)c2ccccc2)c1-c1ccc(F)cc1 | -9.81% (inactive) |  |
| c1ccc(Nc2nc(N3CCOCC3)c3ccccc3n2)cc1 |  | 10 µM (active) |
| O=C(COc1ccc(S(=O)(=O)Nc2cccc(C(F)(F)F)c2)cc1)N1CCOCC1 | -19.7% (inactive) |  |
| O=C(NCc1ccccc1)c1ccc(S(=O)(=O)Nc2cccc(C(F)(F)F)c2)cc1 |  | 10 µM (active) |
| CN(C)CCN1CCN(c2cc(-c3cccc(Cl)c3)nc3ccnn23)CC1 | -14.7% (inactive) |  |
| OC[C@H]1O[C@@H](c2nc(-c3nc(-c4ccc(F)cc4)no3)cs2)[C@H](O)[C@@H](O)[C@H]1O | 0.715% (inactive) |  |
| C[C@H]1NS(=O)(=O)c2cc(Cl)ccc2O[C@@H]1c1ccccc1 | -13.6% (inactive) |  |
| Cc1ccccc1OCC(=O)Nc1ccc(S(=O)(=O)N2CCOCC2)cc1 | 0.83% (inactive) |  |
| CCc1ccccc1OCC(=O)Nc1nnc(C2CC2)s1 | 10.4% (inactive) |  |
| Cc1ccc(C2(c3ccc(C)cc3)NC(=O)N(Cc3c(C)noc3C)C2=O)cc1 |  | 10 µM (active) |
| CCc1cccc(NC(=S)N(CCN(C)C)C2CCN(C(C)C)CC2)c1 |  | 5.01 µM (active) |
| CC(C)C[C@H]1CNC(=O)C(=O)N1C[C@@H]1CCCN1C[C@H](Cc1ccccc1)N1C[C@H](CC(C)C)N(CC2CCCCCC2)C(=O)C1=O | 24.7% (inactive) |  |
| c1ccc(-c2ccc(OCCN3CCOCC3)cc2)cc1 | -16.9% (inactive) |  |
| NS(=O)(=O)c1ccc(CCNc2nc(C(F)(F)F)nc3ccccc23)cc1 | -12.4% (inactive) |  |
| CC1CN(C(=O)c2cccc(NS(=O)(=O)c3ccc(Br)cc3)c2)CC(C)O1 (stereo not drawn) | -2.73% (inactive) |  |
| COCCNC(=O)c1ccccc1-c1nc(-c2ccccc2Cl)no1 | -3.04% (inactive) |  |
| O=C(CNS(=O)(=O)c1cccc(C(F)(F)F)c1)Nc1ccccc1F | -16.9% (inactive) |  |
| Cc1ccc(-c2c(N)nc3ncccn23)cc1 | 8.12% (inactive) |  |
| COc1cccc(-c2cc(NC(C)=O)c3ncc(-c4cccc(C(C)=O)c4)n3c2)c1 | -16.5% (inactive) |  |
| CCN1C(=O)[C@H]2[C@@H](c3ccc(C)cc3)N3C(=O)N(c4cccc(Br)c4)C(=O)[C@@]3(CC)[C@H]2C1=O | -10.8% (inactive) |  |
| COC(=O)c1ccc(CN2C(=O)NC(c3ccccc3)(c3ccccc3)C2=O)o1 | -15.6% (inactive) |  |

| SMILES | activity change, negative = inhibition | Potency |
| --- | --- | --- |
| CCN(CC)CCNC(=O)Cn1cnc2sc(C)c(S(=O)(=O)N3CCOCC3)c2c1=O | -21.3% (inactive) |  |
| CS(=O)(=O)c1cccc(-c2ccc3nncn3c2)c1 | 18.5% (inactive) |  |
| CCOc1ccc(S(=O)(=O)Nc2ccc(C(=O)NCCCN3CCCC3=O)cc2)cc1 | 8.39% (inactive) |  |
| O=C(C1CCCN(S(=O)(=O)c2ccc([N+](=O)[O-])cc2)C1)N1CCCCC1 (stereo not drawn) | 5.83% (inactive) |  |
| CCCc1ccc(-c2csc(NC(=O)Cc3cccs3)n2)cc1 | -59.4% (inactive) |  |
| Cc1ccc(NC(=O)CCC(=O)N2CCC(c3ccccc3)=N2)cc1S(=O)(=O)N1CCCCC1 | 4.32% (inactive) |  |
| O=C(c1ccc(CS(=O)Cc2ccccc2Cl)o1)N1CCN(c2ccccc2)CC1 (stereo not drawn) | -1.8% (inactive) |  |
| CCOC(=O)C1(C)CCCN(C(=O)c2ccc(N(C)C)cc2)C1 (stereo not drawn) | 1.99% (inactive) |  |
| CC(=O)N1CCC(C(=O)OCc2ccc(Cl)cc2)(c2ccccc2)CC1 |  | 10 µM (active) |
| COc1cc(CNc2ncnc3c2ncn3[C@H]2CN(Cc3cccs3)C[C@@H](CO)O2)cc(OC)c1OC | 12.8% (inactive) |  |
| O=C(Nc1cc(Br)ccc1F)c1nc[nH]c1C(=O)NCc1ccccc1 | -18.9% (inactive) |  |
| CCN(C(=O)Nc1cccc2ccccc12)c1ccccc1 | -26.5% (inactive) |  |
| O=C(NCc1ccccc1Cl)c1csc([C@@H]2O[C@H](CO)[C@@H](O)[C@H]2O)n1 | -16.2% (inactive) |  |
| CCCN(CC1COc2ccccc2O1)C(=S)Nc1ccc(C)cc1 (stereo not drawn) |  | 11.2 µM (active) |
| COC(=O)c1ccc(C(NC(=O)OCc2ccccc2)/C(F)=C/[C@@H](C)C(=O)O)cc1 (stereo partly drawn) | 16.1% (inactive) |  |
| O=C(COC(=O)c1cncc(Br)c1)Nc1ccc(S(=O)(=O)N2CCOCC2)cc1 | -0.0324% (inactive) |  |
| Oc1c(Br)cccc1/C=N/Nc1c(F)c(F)c(F)c(F)c1F | -25.4% (inactive) |  |
| CCOC(=O)C1(C)CCCN(C(=O)c2ccc(F)c(Cl)c2)C1 (stereo not drawn) | 10.9% (inactive) |  |
| CCCNc1ncnc2c1c(-c1ccccc1)cn2-c1ccc(OCC)cc1 |  | 3.16 µM (active) |
| CC(C)CNC(=O)C1(C)CCCN1C(=O)CSc1ccccc1 (stereo not drawn) | -1.66% (inactive) |  |
| CC1(C(=O)Nc2ccc3c(c2)OCCO3)CN(S(C)(=O)=O)CC(=O)N1Cc1cccc(F)c1 (stereo not drawn) | 6.12% (inactive) |  |
| COc1cc(SC)ccc1C(=O)NCCOc1ccccc1Cl | -26.1% (inactive) |  |
| CCn1ccnc1CN1CCCC(C(=O)c2ccc3c4c(cccc24)CC3)C1 (stereo not drawn) |  | 11.2 µM (active) |
| O=c1[nH]n(-c2ccc([N+](=O)[O-])cc2)c(=O)c2ccccc12 |  | 5.01 µM (active) |
| COCCNc1ncnc2c1ncn2[C@H]1CN(Cc2ccc(OC)cc2)C[C@@H](CO)O1 | 17.4% (inactive) |  |

| SMILES | activity change, negative = inhibition | Potency |
| --- | --- | --- |
| Cc1ccccc1S(=O)(=O)NC(=O)C1(C)CCN1C(=O)C1(c2ccccc2)CCCC1 (stereo not drawn) | -25.9% (inactive) |  |
| O=C(/C=C/c1ccc(F)cc1)Nc1cccc(S(=O)(=O)Nc2cccc(C(F)(F)F)c2)c1 | -16.8% (inactive) |  |
| CCOn1c(SC(C)C)nc2ccccc2c1=O | -1.53% (inactive) |  |
| COC(=O)C1(C(=O)OC)C/C=C\CN(S(=O)(=O)c2ccccc2[N+](=O)[O-])CCC1 | 15.5% (inactive) |  |
| COc1ccc(CN2CCC(C)(Oc3cccc(F)c3)C2)c2ccccc12 (stereo not drawn) |  | 11.2 µM (active) |
| CCCOc1ccc(F)cc1-c1cc(C(=O)Nc2ccc(F)cc2)[nH]n1 | -12.9% (inactive) |  |
| CN1CCN(S(=O)(=O)c2ccc(N3CCN(c4ccccc4O)CC3)c([N+](=O)[O-])c2)CC1 |  | 10 µM (active) |
| O=C(Nc1ccc(Br)cc1)c1ccc(Br)c(S(=O)(=O)NCc2ccccc2)c1 |  | 10 µM (active) |
| CCOC(=O)C1(CCOc2ccccc2)CCN(Cc2ccc(C#CCCO)cc2)CC1 |  | 7.94 µM (active) |
| COc1ccccc1N1CCN(Cc2ccc(OC)c3ccccc23)CC1 | 0.582% (inactive) |  |
| COc1ccc(CN(C)C(=S)Nc2ccc(Cl)cc2Cl)cc1 |  | 7.08 µM (active) |
| CCc1nc2c(OCCc3cccc(OC)c3)cccn2c1N(C)C(=O)c1ccc(C)cc1 | -18.3% (inactive) |  |
| CC(C)c1ccc(NC(=S)NNc2ccc(Cl)c(C(=O)O)c2)cc1 | -22.4% (inactive) |  |
| Oc1ccc(/C=N/Nc2ccc(C(F)(F)F)cn2)cc1O | 20.3% (inactive) |  |
| Cc1ccc(-c2cnc(C3CC3)o2)cc1S(=O)(=O)Nc1cccc(C)c1C | -11% (inactive) |  |
| COc1ccccc1N1CCN(S(=O)(=O)CCNC(=O)COc2ccc(F)cc2)CC1 | -20.4% (inactive) |  |
| C[C@H](NC(=O)[C@@H]1CCCN1C(=O)[C@@H]1CCCN1C(=O)c1ccccc1)c1ccccc1 | -4.32% (inactive) |  |
| Cc1cccnc1NC(=O)CSc1nnc(COc2ccc(C(C)C)cc2)n1C | 1.37% (inactive) |  |
| CCOc1cccc(/C=C/c2ccc3ccccc3n2)c1OC(C)=O |  | 10 µM (active) |
| O=C(NCCC1=CCCCC1)C1CCN(Cc2cnn(-c3ccccc3)c2-n2cccc2)CC1 |  | 4.47 µM (active) |
| CC(C)(C)c1ccc(CN2C(=O)c3ccccc3S2(=O)=O)cc1 |  | 10 µM (active) |
| CCN(CC(=O)Nc1cc(Cl)ccc1C)C(=O)CSCc1ccccc1 |  | 12.6 µM (active) |
| CCOc1ccc(-c2noc(CCC(=O)NC3CCCC3)n2)cc1OC | 2.22% (inactive) |  |
| COc1ccc(N2CCN(S(=O)(=O)c3cc(Br)cnc3N)CC2)cc1 | 11.4% (inactive) |  |
| CC(NC(=O)CCc1cn(Cc2ccccc2Cl)c2ccccc12)c1ccccc1 (stereo not drawn) | -8.72% (inactive) |  |

| SMILES | activity change, negative = inhibition | Potency |
| --- | --- | --- |
| Cc1nc(NC(=O)c2ccc3c(c2)OCCO3)ccc1Br | -8.07% (inactive) |  |
| CN(Cc1ccccc1)C(=O)CCC1CCN(C(=O)c2ccco2)CC1 | 5.45% (inactive) |  |
| CCCCNC(=O)c1ccc(-n2c(=S)[nH]c3ccccc3c2=O)cc1 | 11.5% [at 7.66 µM] (inactive) |  |
| COCCNc1ncnc2c1c(-c1ccccc1)cn2-c1ccc(C)c(Cl)c1 | 2.32% (inactive) |  |
| Cc1cccc(CN2CCN(C3CN(Cc4cn(Cc5ccccc5F)nn4)S(=O)(=O)C3)CC2)c1 (stereo not drawn) | -2.68% (inactive) |  |
| CC1C(=O)N(Cc2cn(CC3CCCCC3)nn2)CCS(=O)(=O)N1Cc1ccc(-c2cccc(N(C)C)c2)cc1 (stereo not drawn) | -14% (inactive) |  |
| CCc1oc(-c2ccc(OC)cc2)c(C(=O)OCCCCCO)c1C(C)OCCO (stereo not drawn) | 6.05% (inactive) |  |
| CC(=O)Nc1cccc(/C(C)=N/NC(=O)c2c(-c3ccccc3Cl)noc2C)c1 | 4.71% (inactive) |  |
| CNC[C@H]1OCc2cnnn2CCCC(=O)N([C@H](C)CO)C[C@@H]1C | 26.7% (inactive) |  |
| Oc1ccccc1-c1nc2ccc(Cl)cn2c1Nc1ccc2c(c1)OCCO2 | 4.4% (inactive) |  |
| Cc1cc(N)n(-c2ccc(S(=O)(=O)N3CCCC3)cc2[N+](=O)[O-])n1 | 19.4% (inactive) |  |
| CN(c1ccccc1)S(=O)(=O)c1cccc(C(=O)NNC(=O)c2ccncc2)c1 | 4.37% (inactive) |  |
| Cc1ccc(NC(=O)COC(=O)CN2CCSC2=O)cc1F | 4.88% (inactive) |  |
| CC(C)C[C@@H]1COc2cc(N3CCC[C@@H]3CO)ccc2S(=O)(=O)N1 | 26.8% (inactive) |  |
| CCOC(=O)C1(C)CCCN(C(=O)c2cccc(Cl)c2)C1 (stereo not drawn) | -4.19% (inactive) |  |
| Cc1ccccc1OCC(=O)Nc1ccc2c(c1)ncn2C | 17.7% (inactive) |  |
| CC(=O)c1ccc(Nc2nc(C(N)c3ccccc3Cl)cs2)cc1 (stereo not drawn) | -8.94% (inactive) |  |
| C[C@@H]1CN([C@H](C)CO)C(=O)CCCn2nncc2CO[C@@H]1CN(C)C(=O)OCc1ccccc1 | 5.9% (inactive) |  |
| Cc1cccc(C)c1-n1nnnc1C(CCc1ccccc1)N1CCN(C/C=C/c2ccccc2)CC1 (stereo not drawn) | 18.7% (inactive) |  |
| O=C(Nc1ccccc1-c1nc2ccccc2[nH]c1=O)c1cccs1 | 42.6% (inactive) |  |
| CCCCCCCC(=O)NC(Nc1ccccc1OC)C(Cl)(Cl)Cl (stereo not drawn) |  | 6.31 µM (active) |
| C[C@H]1CN([C@@H](C)CO)C(=O)CCCn2cc(nn2)CO[C@@H]1CN(C)S(=O)(=O)c1ccccc1C#N | 6.64% (inactive) |  |
| O=C(Nc1nc2c(s1)CCCC2)c1ccccc1F |  | 4.47 µM (active) |
